Test results published in the supplement of paper PMC12494721.
Structures can show the parent of a compound that is named as a salt.

Tests used:
Conditions in all cases: incubation time: 27 h, anaerobic, 37 °C;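 for the amine columns active = adjusted P below 0.05 in both replicates with a change the same way and a mean fold change under 0.8 or over 1.25; inactive = the rest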
[1] = tested on: Clostridium sporogenes DSM 1664; assay: growth (OD595) fold change vs plate DMSO controls (fold change (ratio)); higher = more growth
Outline: (§1)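 Anaerobic mGAM cultures in 96-well plates were grown for 27 h at 37 °C, and absorbance was then read at 595 nm. After blank and compound background correction with 20 µM compound solutions in water, a calibration factor of 5 gave OD. Growth is the fold change relative to the median of each plate's DMSO controls. Values are means of 2 biological replicates, with fold changes above 1.5 set to NA.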

Escherichia coli IAI1 [2] = assay: as above
Outline: as §1

[3] = tested on: Klebsiella aerogenes DSM 30053; assay: as above
Outline: as §1

[4] = tested on: Ruminococcus gnavus DSM 108212; assay: as above
Outline: as §1

[5] = tested on: Klebsiella aerogenes DSM 30053; assay: fold change of Histamine concentration vs plate DMSO controls (fold change (ratio)); higher = more amine produced, active = hit call of the paper (significant change in both replicates, either direction)
Outline: (§2)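 Each value is the fold change relative to DMSO-only wells on the same plate. Four gut bacterial strains were grown anaerobically in mGAM at 37 °C for 27 h in 80 µL wells, starting at OD 0.1 before a 1:1 dilution, with compounds at 20 µM final (sweeteners 50 µM). Whole cultures were extracted with cold acetonitrile/methanol containing 0.1% formic acid, centrifuged, and amines were quantified by LC–triple-quadrupole MS (dynamic MRM) against external calibration curves with within-batch drift correction. Values are means of 2 biological replicates.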

[6] = tested on: Clostridium sporogenes DSM 1664; assay: fold change of Tryptamine concentration vs plate DMSO controls (fold change (ratio)); higher = more amine produced, active = hit call of the paper (significant change in both replicates, either direction)
Outline: as §2

[7] = tested on: Ruminococcus gnavus DSM 108212; assay: as above
Outline: as §2

Escherichia coli IAI1 [8] = assay: fold change of Putrescine concentration vs plate DMSO controls (fold change (ratio)); higher = more amine produced, active = hit call of the paper (significant change in both replicates, either direction)
Outline: as §2

[9] = tested on: Klebsiella aerogenes DSM 30053; assay: as above
Outline: as §2

Escherichia coli IAI1 [10] = assay: fold change of Cadaverine concentration vs plate DMSO controls (fold change (ratio)); higher = more amine produced, active = hit call of the paper (significant change in both replicates, either direction)
Outline: as §2

[11] = tested on: Klebsiella aerogenes DSM 30053; assay: as above
Outline: as §2

[12] = tested on: Ruminococcus gnavus DSM 108212; assay: fold change of 2-Phenylethylamine concentration vs plate DMSO controls (fold change (ratio)); higher = more amine produced, active = hit call of the paper (significant change in both replicates, either direction)
Outline: as §2

| Compound | growth [1] | growth (Escherichia coli IAI1 [2]) | growth [3] | growth [4] | fold change of Histamine concentration [5] | fold change of Tryptamine concentration [6] | fold change of Tryptamine concentration [7] | fold change of Putrescine concentration (Escherichia coli IAI1 [8]) | fold change of Putrescine concentration [9] | fold change of Cadaverine concentration (Escherichia coli IAI1 [10]) | fold change of Cadaverine concentration [11] | fold change of 2-Phenylethylamine concentration [12] |
| --- | --- | --- | --- | --- | --- | --- | --- | --- | --- | --- | --- | --- |
| CN(C)CCC=C1c2ccccc2COc2ccccc21 [Doxepin hydrochloride] (20 µM) | 1.04 | 0.995 | 0.978 | 0.833 | 0.999 (inactive) | 0.959 (inactive) | 0.977 (inactive) | 1.03 (inactive) | 1 (inactive) | 0.919 (inactive) | 1 (inactive) | 0.921 (inactive) |
| CC(=O)OC[C@H]1O[C@@H]([S-])[C@H](OC(C)=O)[C@@H](OC(C)=O)[C@@H]1OC(C)=O.CCP(CC)CC.[Au+] [Auranofin] (20 µM) | 0.978 | 1.02 | 0.951 | 0.00158 | 0.65 (active) | 0.49 (active) | 0.05 (active) | 0.925 (inactive) | 0.89 (inactive) | 0.996 (inactive) | 0.972 (inactive) | 0.0596 (active) |
| Clc1ccc(C(c2ccccc2Cl)C(Cl)Cl)cc1 (stereo not given) [Mitotane] (20 µM) | 1.01 | 1.04 | 1.03 | 1.34 | 1.01 (inactive) | 0.997 (inactive) | 1.01 (inactive) | 1.03 (inactive) | 1 (inactive) | 1.03 (inactive) | 1.01 (inactive) | 1.03 (inactive) |
| c1ccc2cc3ccccc3cc2c1 [Anthracene] (20 µM) | 1.03 | 1.04 | 0.993 | 0.985 | 1.03 (inactive) | 1.03 (inactive) | 1.02 (inactive) | 1.01 (inactive) | 0.986 (inactive) | 0.976 (inactive) | 1.02 (inactive) | 0.963 (inactive) |
| Nc1ccc2cc3ccc(N)cc3nc2c1 [Proflavine hemisulfate] (20 µM) | 1.13 | 0.951 | 1 | 1.02 | 0.816 (inactive) | 1 (inactive) | 0.861 (inactive) | 1.03 (inactive) | 0.963 (inactive) | 1.16 (inactive) | 0.982 (inactive) | 0.861 (inactive) |
| C=C(CC)C(=O)c1ccc(OCC(=O)O)c(Cl)c1Cl [Ethacrynic acid] (20 µM) | 1.11 | 0.984 | 1.01 | 1.19 | 0.964 (inactive) | 1.01 (inactive) | 0.941 (inactive) | 0.972 (inactive) | 1.03 (inactive) | 0.985 (inactive) | 0.999 (inactive) | 0.917 (inactive) |
| CN(C)C/C=C(/c1ccc(Br)cc1)c1cccnc1 [Zimelidine dihydrochloride monohydrate] (20 µM) | 0.928 | 0.997 | 0.991 | 1.03 | 1.01 (inactive) | 1.03 (inactive) | 0.987 (inactive) | 0.804 (inactive) | 0.993 (inactive) | 1.49 (active) | 0.978 (inactive) | 1.04 (inactive) |
| Cc1ccccc1OCC(O)CO (stereo not given) [Mephenesin] (20 µM) | 0.974 | 1.12 | 1.02 | 0.982 | 1.01 (inactive) | 1.02 (inactive) | 1.04 (inactive) | 1.13 (inactive) | 1 (inactive) | 0.927 (inactive) | 1 (inactive) | 1.06 (inactive) |
| CC(=O)[C@@]1(O)CC[C@H]2[C@@H]3C[C@H](C)C4=CC(=O)C=C[C@]4(C)[C@@]3(F)[C@@H](O)C[C@@]21C [Fluorometholone] (20 µM) | 1.02 | 0.986 | 1.01 | 1.14 | 1.05 (inactive) | 1.05 (inactive) | 1.08 (inactive) | 0.992 (inactive) | 0.968 (inactive) | 0.957 (inactive) | 0.983 (inactive) | 1.14 (inactive) |
| CC1=C(C(=O)O)N2C(=O)[C@@H](NC(=O)[C@H](N)c3ccccc3)[C@H]2SC1 [Cephalexin monohydrate] (20 µM) | 0.958 | 0.985 | 0.98 | 0.987 | 1.03 (inactive) | 1.17 (inactive) | 1.1 (inactive) | 0.911 (inactive) | 0.934 (inactive) | 0.879 (inactive) | 1.01 (inactive) | 1.15 (inactive) |
| Cc1ccccc1C(OCCN(C)C)c1ccccc1 (stereo not given) [Orphenadrine hydrochloride] (20 µM) | 0.998 | 1.02 | 0.938 | 1.09 | 0.902 (inactive) | 1.34 (inactive) | 1.07 (inactive) | 1.07 (inactive) | 0.895 (inactive) | 1.04 (inactive) | 1.03 (inactive) | 1.16 (inactive) |
| CCC1NC(=O)c2cc(S(N)(=O)=O)c(Cl)cc2N1 (stereo not given) [Quinethazone] (20 µM) | 0.978 | 0.894 | 0.838 | 0.755 | 1.02 (inactive) | 1.27 (inactive) | 1.1 (inactive) | 0.956 (inactive) | 0.92 (inactive) | 1.01 (inactive) | 1.19 (inactive) | 1.24 (inactive) |
| CCCC(CCC)C(=O)O[C@H]1C[C@H]2CC[C@@H](C1)[N+]2(C)C [Anisotropine Methylbromide] (20 µM) | 1.04 | 1.07 | 0.99 | 1.01 | 0.986 (inactive) | 1.06 (inactive) | 1.04 (inactive) | 1.03 (inactive) | 0.962 (inactive) | 0.948 (inactive) | 0.99 (inactive) | 1.06 (inactive) |
| O=C(O)c1ccccc1Nc1cc(Cl)ccc1C(=O)O [Lobenzarit disodium] (20 µM) | 0.929 | 1 | 1.02 | 1.08 | 1.02 (inactive) | 1.07 (inactive) | 0.976 (inactive) | 0.987 (inactive) | 0.994 (inactive) | 0.932 (inactive) | 1 (inactive) | 1.01 (inactive) |
| CN1CCN2c3ccccc3Cc3ccccc3C2C1 (stereo not given) [Mianserine hydrochloride] (20 µM) | 0.914 | 0.996 | 0.995 | 0.931 | 0.916 (inactive) | 0.952 (inactive) | 0.998 (inactive) | 1.02 (inactive) | 0.98 (inactive) | 0.999 (inactive) | 0.999 (inactive) | 1.03 (inactive) |
| OCCN1C[C@H](O)[C@@H](O)[C@H](O)[C@H]1CO [Miglitol] (20 µM) | 1.09 | 1.01 | 1.02 | 1.05 | 1.02 (inactive) | 1 (inactive) | 1.02 (inactive) | 1 (inactive) | 1.01 (inactive) | 0.964 (inactive) | 1.01 (inactive) | 1.03 (inactive) |
| NC12CC3CC(CC(C3)C1)C2 [Adamantamine fumarate] (20 µM) | 0.99 | 1.02 | 0.991 | 0.942 | 0.988 (inactive) | 0.971 (inactive) | 1.09 (inactive) | 0.924 (inactive) | 0.993 (inactive) | 1.03 (inactive) | 1.09 (inactive) | 1.23 (inactive) |
| Cc1ncc(CO)c(CO)c1O [Pyridoxine hydrochloride] (20 µM) | 1.06 | 0.974 | 1.06 | 1.01 | 0.916 (inactive) | 1.05 (inactive) | 1.02 (inactive) | 0.925 (inactive) | 0.989 (inactive) | 1.06 (inactive) | 1.02 (inactive) | 1.01 (inactive) |
| CC(NCCc1ccc(O)cc1)C(O)c1ccc(O)cc1 (stereo not given) [Ritodrine hydrochloride] (20 µM) | 0.998 | 0.987 | 0.985 | 0.697 | 0.979 (inactive) | 1 (inactive) | 1.02 (inactive) | 0.985 (inactive) | 1.01 (inactive) | 1.01 (inactive) | 1.01 (inactive) | 1.05 (inactive) |
| CC(C)(Sc1cc(C(C)(C)C)c(O)c(C(C)(C)C)c1)Sc1cc(C(C)(C)C)c(O)c(C(C)(C)C)c1 [Probucol] (20 µM) | 1.03 | 1.06 | 1.03 | 1.15 | 0.921 (inactive) | 1.02 (inactive) | 1.01 (inactive) | 1.04 (inactive) | 0.983 (inactive) | 0.921 (inactive) | 1.01 (inactive) | 1.01 (inactive) |
| Nc1ccccc1S(N)(=O)=O [o-Sulfanilamide] (20 µM) | 0.883 | 1.01 | 1.01 | 1 | 1.02 (inactive) | 0.958 (inactive) | 0.928 (inactive) | 1.03 (inactive) | 1.01 (inactive) | 1 (inactive) | 1 (inactive) | 0.905 (inactive) |
| Nc1ccc(S(=O)(=O)Nc2ccc(Cl)nn2)cc1 [Sulfachloropyridazine] (20 µM) | 1.03 | 0.966 | 1.05 | 0.974 | 0.939 (inactive) | 1.01 (inactive) | 1.04 (inactive) | 0.964 (inactive) | 0.976 (inactive) | 0.962 (inactive) | 1.01 (inactive) | 1.14 (inactive) |
| CN(C)CCCN1c2ccccc2CCc2ccc(Cl)cc21 [Clomipramine hydrochloride] (20 µM) | 1.07 | 0.978 | 0.972 | 0.705 | 1.04 (inactive) | 1.04 (inactive) | 0.823 (inactive) | 0.997 (inactive) | 1.03 (inactive) | 1.06 (inactive) | 0.985 (inactive) | 0.82 (inactive) |
| O=P(O)(O)C(O)(Cc1cccnc1)P(=O)(O)O [Risedronic acid monohydrate] (20 µM) | 1.08 | 1.12 | 1 | 0.913 | 1.05 (inactive) | 1.04 (inactive) | 1.04 (inactive) | 1.2 (inactive) | 1.02 (inactive) | 0.97 (inactive) | 1.01 (inactive) | 1.07 (inactive) |
| CC(C)OC(=O)C(C(=O)OC(C)C)=C1SC=CS1 [Malotilate] (20 µM) | 1.09 | 1.07 | 1.08 | 1.16 | 0.94 (inactive) | 0.958 (inactive) | 0.956 (inactive) | 1.07 (inactive) | 1.04 (inactive) | 0.949 (inactive) | 1.02 (inactive) | 0.88 (inactive) |
